# According to PubChem BioAssay AID540317 (National Center for Advancing Translational Sciences (NCATS), 2011):
# In all, about 390,000 compounds went through this assay and about 2,200 (0.56%) were called active. Entries that show only a call come without a potency. Roughly 3% stayed inconclusive and do not appear here. Calls come from the whole dose curve; as a rule, active = well fitted inhibition curve with a large enough effect; inconclusive = small, poorly fitted or top-dose-only effect; inactive = no such curve, though single readings can be large or run the other way. The sample as a whole holds a higher share of actives than the screen did.
# Biological target: Chromobox protein homolog 1 (Homo sapiens) (UniProt P83916)
# Experiment: HTS for Inhibitors of HP1-beta Chromodomain Interactions with Methylated Histone Tails; note: nearly all actives have a fitted effect of over 70% in size
# Details: AlphaScreen HP1-beta / biotin-H3K9me3 peptide binding; series mostly up to 114 µM
# Method in brief: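 AlphaScreen: HP1-beta (50 nM) preformed 30 min with biotin-H3(1-18)K9me3 peptide (50 nM) in PBS pH 7.4, 0.01% Tween-20. Compound added for 30 min at RT, then streptavidin donor/nickel chelate acceptor beads (10 ug/mL) for 30 min.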
# Potency is the fitted concentration of half-maximal effect.
# Chain of Chromobox protein homolog 1 (Homo sapiens) (P83916 whole entry, looked up): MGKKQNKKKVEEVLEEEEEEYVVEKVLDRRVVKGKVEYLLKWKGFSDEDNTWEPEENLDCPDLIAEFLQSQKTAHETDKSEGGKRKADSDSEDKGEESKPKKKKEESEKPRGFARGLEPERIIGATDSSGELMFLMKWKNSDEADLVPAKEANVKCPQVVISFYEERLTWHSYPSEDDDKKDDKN
row,SMILES,Potency
1,Cc1ccc(C(=O)Nc2nc(-c3ccccc3)ns2)cc1,inactive
2,COc1ccccc1-c1cc(C(F)(F)F)nc(S(=O)(=O)CCCC(=O)Nc2ccc(F)cc2F)n1,inactive
3,COc1cc(NC(=O)c2cc3ccc4cccnc4c3[nH]2)cc(OC)c1OC,inactive
4,Clc1ccccc1CSc1nnc(-c2ccco2)c(-c2ccco2)n1,20 µM (active)
5,COc1ccc(C2Nc3ccc(NC(=O)COC(C)=O)cc3C(=O)N2Cc2ccccc2)cc1COc1ccc(NC(C)=O)cc1 (stereo not given),inactive
6,COc1cccc(CNC(=O)CSc2c3c(nc4cc(Cl)ccc24)CCCC3)c1,inactive
7,CC1CCN(C(=S)c2cccc(O)c2)CC1,inactive
8,Cc1ccc(C(=O)NCCSc2c(C)[nH]c3ccccc23)cc1C,inactive
9,COc1ccc(NC(=O)c2sc3nc[nH]c(=O)c3c2C)cc1,inactive
10,COc1ccc(C2CC(O)(c3ccccc3)Oc3cc(C)cc(C)c32)cc1 (stereo not given),inactive
11,CCOc1ccccc1N(C)C(=O)c1cc2c(s1)-c1ccccc1OC2,inactive
12,Cc1c(NC(=O)CCC2CCCCC2)cc(C(=O)N2CCOCC2)cc1[N+](=O)[O-],inactive
13,COc1ccc(C(=O)Nc2c(Cl)cc(Cl)cc2C(=O)N2CCC(C)CC2)cc1,inactive
14,C=CC(=O)Nc1ccc(Nc2ccnc(Nc3ccc(N4CCN(C)CC4)cc3)n2)cc1,44.7 µM (active)
15,CC(=O)Oc1ccc(C(C)=O)c2c1OCCO2,inactive
16,COc1ccc(Cl)cc1NC(=O)CCC(=O)c1ccc(C)cc1,inactive
17,COC(=O)c1ccc(NC(=O)CSc2n[nH]c(-c3ccccc3)n2)cc1,inactive
18,Cc1ccc(C)c(Cn2c(CCCNC(=O)C3CCCCC3)nc3ccccc32)c1,inactive
19,CC(=O)N1CCCc2cc(S(=O)(=O)N3CCC(C(=O)NC4CCCCC4)CC3)ccc21,inactive
20,COc1ccc(C)cc1N(C)C(=O)c1c(C)oc2ncnc(N3CCOCC3)c12,inactive
21,O=C(CC1SC(N2CCOCC2)=NC1=O)Nc1ccccc1F (stereo not given),inactive
22,C[n+]1ccccc1C1CCCC/C1=N\Nc1ccc([N+](=O)[O-])cc1[N+](=O)[O-] (stereo not given),inactive
23,COc1ccc(-c2ccc(C3C4C=CCCC4(C)C(=O)N3Cc3ccccc3)c(F)c2)cc1OC (stereo not given),inactive
24,O=C(NCCc1ccccc1)c1cnc2sc(N3CCCC3)nn2c1=O,inactive
25,S=C(Nc1ccc(Cl)cc1Cl)N1CCCC1,inactive

row,SMILES,Potency
1,COc1ccc(S(=O)(=O)NCC(c2ccc(N(C)C)cc2)N2CCCC2)cc1 (stereo not given),inactive
2,CC1CC(C)CN(c2oc(-c3ccc(OCc4ccc(Cl)cc4)cc3)nc2C#N)C1 (stereo not given),inactive
3,COCCNC(=O)Nc1ccc2nc(-c3ccco3)c(-c3ccco3)nc2c1,8.91 µM (active)
4,CC(=O)N1CC[n+]2c(-c3ccc([N+](=O)[O-])cc3)csc21,10 µM (active)
5,COc1cccc(CNC(=O)CCc2nc(-c3ccc(C)cc3)no2)c1,inactive
6,O=C(NCc1ccccn1)[C@]1(C(F)(F)F)C[C@H](CCc2ccccc2)CCCO1,inactive
7,O=S(=O)(Nc1ccc(O)c2ccccc12)c1ccc(OC(F)(F)F)cc1,44.7 µM (active)
8,OCCNc1ncnc2oc(-c3ccco3)c(-c3ccco3)c12,inactive
9,COc1ccc(/C=C2/C(=O)OCc3cc(OC)c(OC)cc32)c(OC)c1,inactive
10,COC(=O)c1cc(NC(=O)c2cnc(SC)nc2-c2ccccc2)cc(C(=O)OC)c1,inactive
11,CCOc1ccc(NC(=S)NC(=O)/C=C/c2ccc(OC)cc2)c([N+](=O)[O-])c1,inactive
12,O=C(CC1C(=O)N(c2ccccc2)C(=O)N1CCc1cccs1)Nc1ccc(F)cc1 (stereo not given),inactive
13,Cc1c(-c2nsc(NC(=O)c3cccc(Cl)c3)n2)nnn1-c1ccccc1C(F)(F)F,inactive
14,CCOc1ccc(S(=O)(=O)c2cn(Cc3ccc(OC)cc3)c3ccc(F)cc3c2=O)cc1,inactive
15,Clc1cccc(-n2ncc3c(NCCc4ccccc4)ncnc32)c1,inactive
16,O=c1[nH]c2ccccc2n2c(-c3ccccc3)nnc12,5.62 µM (active)
17,CCCNC(=O)C1CCN(c2nc3ccc(C)cc3[nH]2)CC1,inactive
18,CCn1c2ccccc2c2nnc(N3CCN(c4cc(C)ccc4C)CC3)nc21,inactive
19,CCS(=O)(=O)c1cc([N+](=O)[O-])c(Sc2ccccc2N)s1,39.8 µM (active)
20,C=CCNC(=O)c1ccc2nc(-c3ccco3)c(-c3ccco3)nc2c1,inactive
21,CCC(=O)N1CCc2cc(S(=O)(=O)NC(CC(C)C)C(=O)NCCc3cccc(C)c3)ccc21 (stereo not given),inactive
22,COc1cc(/C=N\Nc2nc(-c3cccs3)c(NC(C)=O)s2)ccc1O,22.4 µM (active)
23,CCCCNC(=S)N/N=C1\CCCCc2ccccc21,inactive
24,Cc1cc(C=O)c(C)n1-c1ccc(NC2CCCCC2)c([N+](=O)[O-])c1,25.1 µM (active)
25,N#C/C(=C\C1=C(N2CCOCC2)C(=C\c2ccccc2)/CC1)C(=O)Nc1ccccc1F,7.08 µM (active)

row,SMILES,Potency
1,COc1ccc(S(=O)(=O)NCC(c2ccc(C)cc2)N2CCN(C)CC2)cc1OC (stereo not given),inactive
2,Oc1c(CN2CCOCC2)ccc(CN2CCOCC2)c1O,15.8 µM (active)
3,COc1ccc(C(=O)COC(=O)C(O)c2ccccc2)c(OC)c1 (stereo not given),inactive
4,CCOc1ccccc1NC(=O)Cn1c2ncccc2c(=O)n1-c1ccc(C)c(C)c1,inactive
5,CCOC(=O)c1ccccc1NC(=O)c1sc2nc(-c3ccc(F)cc3)cn2c1C,inactive
6,Oc1ccc(CNc2ccccc2O)cc1,50.1 µM (active)
7,O=C(Nc1cc2c3c(c1)C1CCCC1CN3CC1CCCC21)c1ccc([N+](=O)[O-])cc1 (stereo not given),11.2 µM (active)
8,CCn1c(SCC(=O)NC2CC2)nnc1-c1ccncc1,inactive
9,Cc1ccc(NN=Nc2nc3c([nH]2)c(=O)n(C)c(=O)n3C)cc1,35.5 µM (active)
10,COc1ccc(CNC(=O)C2CCC(CNc3c(N4CCOCC4)c(=O)c3=O)CC2)cc1 (stereo not given),inactive
11,COc1ccc(N2CCN(C(CNS(=O)(=O)c3ccc(C)cc3)c3ccccc3)CC2)cc1 (stereo not given),31.6 µM (active)
12,Cc1ccc(F)cc1S(=O)(=O)N1CCC(c2nc3ccccc3s2)CC1,inactive
13,COc1cccc(-c2n[nH]c3c2C(c2cccc(O)c2)N(C)C3=O)c1 (stereo not given),inactive
14,Cc1ccc(Cc2nc3ccccc3nc2SCC(=O)Nc2cccc(C(F)(F)F)c2)cc1,inactive
15,O=[N+]([O-])c1ccc(Oc2ccc(F)cc2Br)c2ccncc12,50.1 µM (active)
16,C=CCCN(C(Cc1ccccc1)C(=O)OC)S(=O)(=O)c1cc(Br)ccc1Br (stereo not given),inactive
17,COc1cc(Cl)cc(C2NC(=O)NC(C)=C2C(=O)NCc2ccccc2)c1O (stereo not given),inactive
18,CCCCN1C(=O)/C(=C(/C#N)C(N)=O)c2ccccc21,inactive
19,O=C(Nc1ccc(Br)cc1)c1ccc(Br)c(S(=O)(=O)NCc2ccccc2)c1,inactive
20,CCN(C(=O)Cn1cnc2sc(C)c(S(=O)(=O)N3CCN(c4ncccn4)CC3)c2c1=O)c1ccccc1F,inactive
21,O=C(Nc1cccc2cccnc12)c1cccc2c(Br)cccc12,inactive
22,CCN1CCN(c2cc(C)c3cc(NC(=O)c4cc(Cl)ccc4OC)ccc3n2)CC1,inactive
23,COC(=O)c1ccccc1NC(=O)Cn1c(=O)n(-c2cccc(C(F)(F)F)c2)c(=O)c2c(C)c(C)sc21,inactive
24,COc1ccc2c(c1)CCc1c(C(=O)Nc3cc(C)ccc3O)noc1-2,inactive
25,OCC(CO)(CO)NCc1ccc(-c2ccccc2)cc1,inactive

row,SMILES,Potency
1,O=C(CN1CCCCCC1)Nc1ccc(Br)cc1Br,inactive
2,COc1ccc(Br)cc1/C=N/Nc1ccc(S(=O)(=O)Nc2ccccc2C(=O)O)cc1[N+](=O)[O-],22.4 µM (active)
3,CCOCCCNC(=O)c1ccc2nc(CCc3ccccc3)oc2c1,inactive
4,O=C(NC1CC(=O)N(c2ccc(F)cc2)C1)C1CCCCC1 (stereo not given),inactive
5,Cc1ccc(C(=O)COC(=O)CCCC(=O)NC2CCCCC2)cc1[N+](=O)[O-],inactive
6,CC1CCCCC1NC(=O)CSc1nnc(-c2ccncc2)n1CCCN(C)C (stereo not given),28.2 µM (active)
7,CCc1cnc2c(c1SCC(=O)N1CCC(C)CC1)c(=O)n(C)c(=O)n2C,inactive
8,O=C(NCCc1ccc(Cl)cc1)C1CCCN1C(=O)NCc1ccccc1 (stereo not given),inactive
9,O=C(c1cccc(Br)c1)N1CCN(Cc2cc(=O)n3nc(-c4ccccc4)sc3n2)CC1,inactive
10,COc1ccc(CNC(=O)c2ccc3c(O)c(S(=O)(=O)c4ccccc4)c(=O)[nH]c3c2)cc1,inactive
11,COc1ccc(CCC(=O)NCCc2csc(-c3ccc(Cl)cc3)n2)cc1,inactive
12,COc1ccc(C(=O)CSc2c(C(C)C)cnc3c2c(=O)n(C)c(=O)n3C)cc1,inactive
13,Cn1c(CCCOc2ccc(Cl)cc2Cl)n[nH]c1=S,inactive
14,Cc1ccc2cccc(NC(=O)c3cccc4ccccc34)c2n1,inactive
15,Cc1cc(C)cc(NC(=O)Cc2csc(C)n2)c1,inactive
16,CC1CCN(S(=O)(=O)c2ccc3c(c2)N(CC(=O)NCCc2ccccc2)C(=O)CO3)CC1,inactive
17,COC(=O)CCc1ccccc1S(=O)(=O)N(CCC(=O)OC)Cc1ccccc1,inactive
18,Cc1ccc(CCNC(=O)c2nnc(Cc3cccc(F)c3)o2)cc1,inactive
19,CC(Sc1oc(-c2ccco2)nc1S(=O)(=O)c1ccc(Br)cc1)c1ccccc1 (stereo not given),inactive
20,O=C1CSC(=S)N1/N=C/c1ccc(O)c([N+](=O)[O-])c1,39.8 µM (active)
21,CC(C)OP(=O)(OC(C)C)C(Nc1ccccc1)c1cccc([N+](=O)[O-])c1 (stereo not given),inactive
22,CCOc1ccc(N(Cc2ccccc2)C(=O)c2nc(SCC)ncc2Cl)cc1,inactive
23,O=C(CN1CCC(NC(=O)C2CC2)CC1)Nc1ccccc1[N+](=O)[O-],inactive
24,CCCCSc1ncnc2c1sc1nc(N3CCOCC3)c3c(c12)CCCC3,inactive
25,Cc1cc([N+](=O)[O-])c(N2CCC[C@@H]2C(=O)O)c([N+](=O)[O-])c1,inactive
